An excerpt weighted towards active compounds, which were near 0.7% of everything screened.
HePTP inhibitor: human HePTP phosphatase inhibition. P35236. recombinant HePTP phosphatase activity, OD absorbance. inhibition, % at 20 µM. 110,000 compounds, 0.64% hits. AID 521; in the data active means inhibition above about 50%;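 further: plate controls were vehicle for no effect and reference inhibitor for full effect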
Cdc25B block: inhibitors of human Cdc25B phosphatase; recombinant Cdc25B, OMFP fluorescence Ex485/Em525; inhibition, %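 (compounds tested at 10 µM final in the well)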; 65,000 compounds, 0.1% hits; AID 368; in the data active means inhibition above about 50%
MKP-1 inh: inhibitors of human MKP-1 phosphatase; P28562; recombinant MKP-1, OMFP hydrolysis fluorescence; inhibition, %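 (compounds tested at a single concentration somewhere between 10 and 100 µM)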; 65,000 compounds, 0.15% hits; AID 374;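 active means inhibition above about 50%, limit read from the data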;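 further: 0% = DMSO max control wells and 100% = wells with enzyme stopped by NaOH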
Target sequence (P28562 whole entry, looked up): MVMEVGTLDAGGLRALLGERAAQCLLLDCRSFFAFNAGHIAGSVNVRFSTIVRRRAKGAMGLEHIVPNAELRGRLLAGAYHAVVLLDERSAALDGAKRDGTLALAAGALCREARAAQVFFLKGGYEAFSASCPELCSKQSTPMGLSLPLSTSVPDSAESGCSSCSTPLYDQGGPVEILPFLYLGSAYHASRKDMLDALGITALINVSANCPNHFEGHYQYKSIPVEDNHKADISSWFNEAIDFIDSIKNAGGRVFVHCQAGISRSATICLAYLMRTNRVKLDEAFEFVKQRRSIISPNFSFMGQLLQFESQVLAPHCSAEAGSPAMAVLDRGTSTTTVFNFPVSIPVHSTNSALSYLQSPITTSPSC
* = called active by the depositor; nt = no result given.

SMILES	HePTP inhibitor	Cdc25B block	MKP-1 inh
CCOC(=O)c1ccc(P(=O)(C(C)(C)C)C(C)(C)C)cc1	7.1	nt	nt
COc1ccc(OC)c(C(c2c(C)[nH]n(-c3ccccc3)c2=O)c2c(C)[nH]n(-c3ccccc3)c2=O)c1	103.9*	nt	nt
O=C(Nc1ccc(Cl)c(Cl)c1)Nc1ncccc1Cl	8.2	nt	nt
CCC(=O)Nc1ccc(-c2nc3ccccc3s2)cc1	-2.7	nt	nt
O=C(/C=C/c1ccco1)Nc1ccc(-c2nc3ccccc3s2)c(O)c1	104.0*	nt	nt
O=[N+]([O-])c1cccc2c1=C1C(Cl)=CC=C1C=2	-12.4	nt	nt
O=C1NC(=S)N(c2ccc(F)cc2)C(=O)/C1=C/c1ccc(-c2cccc(C(=O)O)c2)o1	44.3	nt	nt
CNc1nnc(SCc2c(F)cccc2Cl)s1	11.4	nt	nt
CCCCCC(=O)c1c(C)nn(C)c1C	-2.3	nt	nt
COc1ccc(N2C(=O)c3ccc(C(=O)Nc4ccccc4I)cc3C2=O)cc1	4.5	nt	nt
CCOC(=O)c1ccc(-c2ccc(/C=C3\C(=O)NC(=O)C(C#N)=C3C)o2)cc1	-15.0	nt	nt
COc1ccc(-n2nnnc2SCC(=O)Nc2ccc3c(c2)OCCO3)c(OC)c1	4.3	-13.7	101.7*
CCCCCc1ccc(CC(=O)O)cc1	-2.9	-1.5	2.7
CCCCNC(=O)c1ccc(N2CCCCC2)c([N+](=O)[O-])c1	2.9	nt	nt
CCOC(=O)C1NN=C(C(=O)c2ccc(OC)cc2)C1c1ccccc1 (configuration not stated)	5.8	nt	nt
O=C1N=c2ccccc2=C1N=Nc1nc(O)c(-c2c(O)[nH]c3ccccc23)s1	66.0*	nt	nt
O=C1NC(=S)NC(=O)C1=Cc1cc(Br)c(Sc2ccc(Cl)cc2)o1	75.9*	nt	nt
Cc1ccc(O)c(C(=O)CC(=O)c2ccc(Br)cc2)c1	-0.5	nt	nt
O=C1NC(=O)N(c2cccc(F)c2)C(=O)/C1=C/c1ccc(I)o1	53.0*	nt	nt
COc1ccccc1C(=O)N1CCN(Cc2ccccc2Br)CC1	5.3	nt	nt
O=C(CC(C(=O)O)N1CCOCC1)c1ccccc1 (configuration not stated)	102.7*	nt	nt
O=C(Nc1ccc2nn(-c3ccc(F)cc3)nc2c1)c1ccc(Br)o1	81.1*	nt	nt
CC1CC(Nc2ccccc2)c2ccccc2N1C(=O)c1ccc(Cl)c(Cl)c1 (configuration not stated)	9.9	nt	nt
O=C(CSc1nc2ccccc2n1Cc1ccccc1)N/N=C/c1ccc([N+](=O)[O-])cc1	86.2*	nt	nt
Cc1oc2c(CN3CC4(C)CC3CC(C)(C)C4)c(O)ccc2c(=O)c1-c1nc2ccccc2s1 (configuration not stated)	-6.3	nt	nt
SMILES	HePTP inhibitor	Cdc25B block	MKP-1 inh
CCOC(=O)C1NN=C(C(=O)c2ccccc2)C1c1ccc(OC)cc1 (configuration not stated)	103.6*	nt	nt
Clc1ccc(SCCc2ccncc2)cc1Cl	11.9	nt	nt
CCOc1ccc(NC(=O)c2ccc(S(=O)(=O)N(CC)CC)cc2)c([N+](=O)[O-])c1	5.8	nt	nt
O=C1OC(c2ccccc2F)=N/C1=C\c1ccc(Br)cc1	8.8	nt	nt
O=C1NCC(Cn2c3ccccc3c3ccccc32)O1 (configuration not stated)	103.9*	nt	nt
Cc1cc(/C=C2\C(=O)NC(=O)N(c3ccccc3F)C2=O)c(C)n1C	-3.7	nt	nt
COc1ccc(-c2cnn(-c3ccccc3)c2N)cc1OC	1.3	2.3	8.7
Cc1onc(-c2ccccc2Cl)c1C(=O)N1CCN(c2ccccc2)CC1	1.7	-34.7	-5.6
COc1ccccc1C1C(C(C)=O)=C(O)C(=O)N1CCN1CCNCC1 (configuration not stated)	1.4	nt	nt
Cc1sc(NC(=O)c2cc(Cl)ccc2Cl)c(C#N)c1C	103.0*	nt	nt
COc1cc(C2CC(=O)Nc3c2ccc2ccccc32)cc(Br)c1OC (configuration not stated)	4.8	nt	nt
CCOC(=O)c1ccc(NC(=O)CN(c2ccc(F)cc2)S(=O)(=O)c2ccccc2)cc1	-5.2	nt	nt
CCCCOc1ccc(C(=O)N2c3ccccc3CC2C)cc1 (configuration not stated)	104.0*	nt	nt
CCOC(=O)N1CCN(C(=O)Nc2ccc3nc(-c4ccccc4)c(-c4ccccc4)nc3c2)CC1	6.7	nt	nt
O=C(CSc1nc2ccccc2n1Cc1ccccc1)N/N=C/c1cccc(O)c1	4.5	nt	nt
O=C(CCN1C(=O)/C(=C/c2cccs2)SC1=S)Nc1cccnc1	-2.6	nt	nt
O=C1NC(=O)N(c2ccccc2F)C(=O)/C1=C/c1ccc(I)o1	67.3*	nt	nt
COc1cc(/C=C(\C#N)c2nc3ccc(C)cc3[nH]2)cc(OC)c1O	0.9	nt	nt
O=C(Cc1ccc(F)cc1)Nc1cccc2ccccc12	103.3*	nt	nt
Cc1ccc([N+](=O)[O-])cc1N=Cc1ccc([N+](=O)[O-])o1	-4.5	nt	nt
O=C(CCn1cnc2ccccc2c1=O)Nc1ccc(S(=O)(=O)N2CCCC2)cc1	-5.8	-12.6	2.7
Cc1cc(C)c(N2C(=O)NC(=O)/C(=C/c3ccc([N+](=O)[O-])o3)C2=O)c(C)c1	76.4*	nt	nt
O=C1NC(=S)N(c2ccccc2)C(=O)/C1=C/c1ccc(-c2ccc(Cl)c(C(=O)O)c2)o1	22.7	nt	nt
COc1ccc(/C=C2/C(=O)NN(c3cccc(Cl)c3)C2=O)cc1OC	7.2	nt	nt
Cc1c(C#N)c(N)c(C(=O)c2ccccc2)n1-c1ccccc1	70.3*	nt	nt
SMILES	HePTP inhibitor	Cdc25B block	MKP-1 inh
Cc1ccc2nsnc2c1NC(=O)/C=C/c1cccc([N+](=O)[O-])c1	-1.8	nt	nt
Cc1ccccc1C1=N/C(=C\c2ccc(Br)o2)C(=O)O1	59.5*	nt	nt
COc1cc(OC)c(C=C2C(=O)NC(=S)NC2=O)cc1Br	-2.9	nt	nt
Clc1ccc(Sc2oc(/C=N/n3cnnc3)cc2Br)cc1	5.3	1.6	15.7
O=c1[nH]ncc2c3ccccc3n(Cc3ccccc3)c12	-0.5	-5.4	-11.3
O=C(c1ccco1)N1CCN(c2cc(=O)n(C3CCCCC3)c(=O)[nH]2)CC1	2.1	64.8*	1.4
Cc1nn(C(C)C(=O)N2CCCCC2)c(=O)c2c1sc1ccccc12 (configuration not stated)	-3.1	-8.0	67.0*
O=C(NC(NC(=S)Nc1ccc(Cl)c(Cl)c1)C(Cl)(Cl)Cl)c1cccc([N+](=O)[O-])c1 (configuration not stated)	103.7*	nt	nt
O=C(N/N=C/c1cc(Cl)cc([N+](=O)[O-])c1O)c1ccc2c(c1)OCO2	102.7*	nt	nt
O=C(CSc1nc2ccccc2c(=O)[nH]1)Nc1ccc(S(=O)(=O)N2CCCC2)cc1	-10.7	0.0	53.2*
FC(F)(F)c1ccc2nnc(-c3cccc(Cl)c3Cl)n2c1	3.0	nt	nt
O=C1NC(=S)N(c2ccc(Cl)cc2)C(=O)/C1=C/C=C/c1ccccc1	61.9*	nt	nt
Cc1ccc(-n2c(=O)cc(N3CCN(C(=O)c4ccco4)CC3)[nH]c2=O)cc1	-1.8	-3.7	11.5
CC1=C(C#N)C(=O)NC(=O)/C1=C\c1ccc(-c2ccc(Cl)c(Cl)c2)o1	67.2*	nt	nt
CCCC(=Nc1cccc([N+](=O)[O-])c1)C1=C(O)CC(C)(C)CC1=O	60.9*	nt	nt
O=C1CCN2C=Nc3cccc4ccc1c2c34	-9.2	79.9*	10.7
COc1ccccc1N1C(=O)c2ccc(C(=O)c3ccc4c(c3)C(=O)N(c3ccccc3OC)C4=O)cc2C1=O	-5.6	nt	nt
Cc1ccc(C)c(S(=O)(=O)NC(=O)C(C)O)c1 (configuration not stated)	-5.4	nt	nt
CCOc1ccc(N2C(=O)NC(=O)/C(=C/c3ccc(-c4ccc(C(=O)O)c(Cl)c4)o3)C2=O)cc1	102.6*	nt	nt
COc1cc(Cl)cc(/C=C2/C(=O)NC(=O)N(c3ccc(C)cc3)C2=O)c1O	-1.6	nt	nt
O=C(Nc1ccc(-c2nc3ccccc3[nH]2)cc1)c1ccccc1	7.7	nt	nt

High-throughput results deposited in PubChem BioAssay by several laboratories.
